Screen size: about 87,000 compounds; about 360 (0.41%) were called active. Rule as the data show it: active = cytotoxicity above about 50%; inactive = the rest. The list comes from a sample in which actives are over-represented; it also holds similar structures and randomly drawn compounds.

The nature of the test: HT1080 cell viability loss – fluorescence readout (AID 620).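 Also: cells exposed to compound overnight then 4 h with Alamar Blue; 0% = vehicle DMSO and 100% = killing control.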 As to conditions: at 10 µM, stronger effect = higher value.
In the case of `COc1cccc(C2C(C(N)=O)=C(C)Nc3nc(CCCO)nn32)c1OC` (stereo unspecified), the cytotoxicity is 1% (inactive).
Regarding `CCOc1ccc(Nc2cc(C)nc(N3CCOCC3)n2)cc1`, the cytotoxicity was -0.6% (inactive).
In the case of `O=C(c1ccco1)N1c2ccccc2Sc2ccccc21` it was 0.2% (inactive); in that of `COc1ccc(C(=O)N2CCN(C(=O)c3cc(OC)c(OC)c(OC)c3)CC2)cc1`, -0.7% (inactive).
In the case of `C=CCn1cc(C(=O)OC)c(=O)c2cc(S(=O)(=O)N3CCC(C)CC3)ccc21`, the cytotoxicity is 6.1% (inactive).
Regarding `COc1ccc(NC(=O)/C(Cl)=C(/Cl)S(=O)(=O)Cc2ccccc2)cn1`, the cytotoxicity is 79.3% (active).
In the case of `Cc1cc2c(c(C)nn2-c2ccccc2)c(=O)o1` it was -11.4% (inactive); in that of `CO/N=C/NC(=O)Cc1cn(-c2ncc(C(F)(F)F)cc2Cl)c2ccccc12`, 7.8% (inactive); in that of `Cc1c(C(=O)NC2CCCCC2)oc2c1C(=O)CC(C)(C)C2`, -3.7% (inactive).
In the case of `COc1ccc(-c2cc(-c3cccs3)c(C#N)c(SCC(=O)NCc3ccccc3)n2)cc1` it was -5.2% (inactive); in that of `COc1ccc(OCc2nc3ccccc3[nH]2)cc1`, 5.1% (inactive).
In the case of `CCNc1ccc(S(=O)(=O)C(F)(F)F)cc1NC(=O)C12CCC(CC1)C2`, the cytotoxicity is 0.9% (inactive).
For the compound `COc1ccc(C(=O)n2c(-c3ccco3)nc3ccccc32)cc1`, the cytotoxicity is 56.2% (active).
In the case of `COc1cccc2c(=O)n(CC(=O)NC3CCCC3)ccc12` it was 2.2% (inactive).
Next, `CN1C(=O)c2ccc(S(=O)(=O)c3ccc(C(=O)O)cc3)cc2C1=O`: 3.3% (inactive); `CC1(C)CC(=O)C(C2C3=C(CC(C)(C)CC3=O)Oc3ccccc32)=C(O)C1` (stereo unspecified): -2.6% (inactive); `COc1ccc(N(CC(=O)Nc2cc(Cl)ccc2OC)S(=O)(=O)c2c(C)noc2C)cc1`: 53.8% (active).
Consider `COC(=O)c1ccccc1S(=O)(=O)Nc1ccc(OC)nc1`, for which the cytotoxicity was 13% (inactive).
For the compound `Cc1ccc(CN2CCN(C(=O)CCN3C(=O)c4ccccc4C3=O)CC2)cc1`, the cytotoxicity is 6.3% (inactive).
As to `O=C(NCCCN1CCCC1=O)c1cccs1`, the cytotoxicity was 1.9% (inactive).
In the case of `CCOCC(=O)Nc1ccccc1C(=O)OCC` it was -3.7% (inactive); in that of `Cc1onc(-c2ccccc2)c1C(=O)Nc1cccc(C#N)c1`, -1.8% (inactive).
In the case of `Cc1ncc(S(=O)(=O)c2ccc(Cl)cc2)c(-c2ccccc2)n1` it was 18.2% (inactive); in that of `COc1cc(NC(=O)c2nccnc2C(=O)O)cc(OC)c1`, -8% (inactive); in that of `CCOc1ccccc1C1CC(=O)Nc2cc3c(cc21)OCO3` (stereo unspecified), 67.2% (active).
`COc1cc(C(=O)Nc2cccc3cccnc23)cc(OC)c1OC`: the cytotoxicity is 5.4% (inactive).
For `O=C(NCc1ccc2c(c1)OCO2)c1ccc(CN2CCOCC2)cc1`, the cytotoxicity was -0.5% (inactive).
Next, `CC(C)(C)N1CC(c2nc3ccccc3n2Cc2ccccc2)CC1=O` (stereo unspecified): -14.8% (inactive); `O=C(NCC(c1cccs1)N1CCOCC1)c1ccc(Br)o1` (stereo unspecified): 56.3% (active); `Nc1c(C(=O)NCc2ccc(F)cc2)c2nc3ccccc3nc2n1CCCN1CCOCC1`: 0.2% (inactive).
With `COc1ccc2c(c1)c(=O)oc1cc(OCC(=O)N3CCCC(C)C3)ccc12` (stereo unspecified), the cytotoxicity is -1.8% (inactive).
Regarding `O=C(OCC(=O)N1CCc2ccccc21)c1cccnc1Cl`, the cytotoxicity was -2.9% (inactive).
On to `Cc1nnc(NC(=O)CSc2nccn2-c2cccc(C)c2C)s1`, for which the cytotoxicity was 54.7% (active).
As for `CC(=O)Nc1ccc(NC(=O)Cn2c(CC(=O)N3CCCC3)nc3ccccc32)cc1`, the cytotoxicity is -27.7% (inactive).
In the case of `CCC1=C2CC[C@H]3C(=O)N(CC)C(=O)[C@H]3[C@H]2[C@@]2(Cc3ccccc3)C(=O)N(CC3CC3)C(=O)N2C1=O` it was 2.7% (inactive); in that of `CN1/C(=C\C(=O)C(F)F)C(C)(C)c2ccccc21`, -3.2% (inactive).
Consider `O=C1CC(c2cccs2)c2cc3c(cc2N1)OCO3` (stereo unspecified), for which the cytotoxicity was 13.7% (inactive).
Next, `CCOC(=O)c1ccccc1NC(=O)Nc1ccc(OC)c(OC)c1`: -1.4% (inactive); `COc1ccc(-n2cnc3cc(NCc4cccs4)ccc32)cc1`: 1.1% (inactive).
On to `Cn1cc(Cl)c(C(=O)N/N=C/c2ccc(OS(=O)(=O)c3ccccc3)cc2)n1`, for which the cytotoxicity was 6.3% (inactive).
Next, `CCC(C)(C)NC(=O)CN(C(=O)CCC(=O)Nc1cc(C)ccn1)c1ccc2c(c1)OCO2`: -1.1% (inactive); `COc1ccc(CNC(=O)c2c(N)n(CCCN3CCOCC3)c3nc4ccccc4nc23)cc1`: 15.1% (inactive); `CC(=O)N=c1sc2ccccc2n1C`: -2.3% (inactive).
Next, `CCCc1cc(=O)[nH]c(SCC(=O)C(C)(C)C)n1`: -8.7% (inactive).
In the case of `COC(=O)c1ccc(Oc2cc(C)nc(SC)n2)cc1` it was 48.5% (inactive); in that of `O=C(Nc1ccc(N2CCN(C(=O)c3ccccc3)CC2)c(Cl)c1)c1ccc(Br)o1`, 22.5% (inactive); in that of `Nc1nc(NCc2ccccc2)nc(-c2ccccc2)n1`, 12.3% (inactive).
On to `COc1ccc(Cl)cc1S(=O)(=O)N1CCN(C(=O)c2cc(OC)c(OC)c(OC)c2)CC1`, for which the cytotoxicity was -2.5% (inactive).
Take `O=C(COC(=O)c1ccccc1)NCc1ccco1`: the cytotoxicity is 6.9% (inactive).
In the case of `CCOC(=O)C1=C(N)n2c(s/c(=C\c3cccs3)c2=O)=C(C(=O)OCC)C1c1cccs1` (stereo unspecified), the cytotoxicity is 56.3% (active).
As for `CC(=O)N(Cc1ccc(F)cc1)C1=C(NCc2ccccc2)C(=O)c2ccccc2C1=O`, the cytotoxicity is 92.6% (active).
Take `COc1ccccc1N(C(=O)c1snc(C(N)=O)c1N)C(C(=O)NC1CCCC1)c1ccco1` (stereo unspecified): the cytotoxicity is -5.3% (inactive).
In the case of `O=C(CCc1nc(-c2ccccc2)no1)NCc1ccco1` it was 6.9% (inactive); in that of `CCOC(=O)c1ccc(NC(=O)c2c(C)[nH]c(C(=O)OCC)c2C)cc1`, 5.5% (inactive).
In the case of `CC(C)c1ccc(C(=O)CSc2ncn[nH]2)cc1` it was -3.4% (inactive); in that of `COc1ccc(NC(=O)CCN2CCN(S(=O)(=O)c3ccc(Cl)cc3)CC2)cc1`, -5.2% (inactive); in that of `CC1=CC(C)(C)N(C(=O)CN2C(=O)c3ccccc3C2=O)c2ccccc21`, 12.7% (inactive).
In the case of `CNc1cc(C)nc(-n2nc(C)cc2C)n1` it was 2.1% (inactive); in that of `O=C(CSc1nnc(-c2ccccn2)n1Cc1ccccc1)Nc1ccc2c(c1)OCO2`, 3.3% (inactive).
For `Cn1c(N)c(C(=O)COC(=O)c2ccco2)c(=O)n(C)c1=O`, the cytotoxicity is -0.9% (inactive).
Turning to `O=S(=O)(c1cccc(-c2csc(-c3ccccc3)n2)c1)N1CCOCC1`, the cytotoxicity was 2% (inactive).
Consider `O=S(=O)(O/N=C1\CCCc2ccccc21)c1ccccc1`, for which the cytotoxicity is 21.4% (inactive).
With `CN(C)c1nc(NS(=O)(=O)c2ccc(Cl)cc2)nc(N(C)C)n1`, the cytotoxicity is 35.3% (inactive).
Regarding `CCN1C(=O)/C(=C/N2CCc3ccccc32)SC1=S`, the cytotoxicity was 5.1% (inactive).
For the compound `Cc1ccccc1S(=O)(=O)Cc1ccc(C(=O)N2CC(C)CC(C)C2)o1` (stereo unspecified), the cytotoxicity was -14.1% (inactive).
Turning to `CCN(CC)c1ccc2cc(-c3nc4ccccc4n3C)c(=O)oc2c1`, the cytotoxicity is 62% (active).
Next, `O=C(O)C1CC=C(Cl)CC1C(=O)NCC1OCCc2ccccc21` (stereo unspecified): 22.3% (inactive); `COc1ccccc1C(=O)NC1CCCCCCC1`: 3.1% (inactive).
In the case of `Cc1ccc(Oc2cc(-n3nc(C)cc3C)ncn2)cc1` it was -3.6% (inactive).
In the case of `CCSC1(SCC)N=C(N)C2(C#N)C(c3ccccc3)NC(C)=C(C)C12C#N` (stereo unspecified), the cytotoxicity was 6.9% (inactive).
For `CCc1nnc(NC(=O)CSc2nccn2-c2cccc(C)c2C)s1`, the cytotoxicity is -9.5% (inactive).
Turning to `O=C(CCn1c(=S)[nH]c2ccccc2c1=O)N1CCOCC1`, the cytotoxicity was -2.8% (inactive).
For `COc1ccc(-c2cn3cc(C)ccc3n2)cc1OC`, the cytotoxicity was 23% (inactive).
In the case of `COc1ccc(-c2cc(-c3cccs3)c(C#N)c(SCC(=O)NCc3ccco3)n2)cc1` it was 55.1% (active).
Consider `CCCCCCCCCCn1c2c(c(=N)c3c1CCC3)CCC2`, for which the cytotoxicity was 38.3% (inactive).
Next, `C=CCOC(=O)c1[nH]c2c(c1C)C(=O)CC(c1ccco1)C2` (stereo unspecified): 67.5% (active); `C=CS(=O)(=O)c1ccc(Oc2ccc(S(=O)(=O)C=C)cc2)cc1`: 76.4% (active).
As for `Cn1c(-c2sc(=S)n(-c3ccccc3)c2N)nc2ccccc21`, the cytotoxicity is -7.2% (inactive).
In the case of `Cc1ccc(NC(=O)CN2CC(C)SC2=NC2CCCCC2)cc1` (stereo unspecified) it was 87% (active).
For the compound `COc1cccc(C2=NOC(C(=O)NCc3cccs3)C2)c1` (stereo unspecified), the cytotoxicity is -1.8% (inactive).
In the case of `CC1=CC(C)(C)N(S(=O)(=O)c2ccc(C)cc2)c2ccccc21` it was 64.3% (active).
With `CCSc1nnc(NC(=O)c2cccs2)s1`, the cytotoxicity is -4.1% (inactive).
Next, `COc1ccc(C(CC(=O)O)NC(=O)COc2ccc(C)cc2)cc1OC` (stereo unspecified): 4.5% (inactive); `CCOc1ccccc1NC(=O)C(CC(C)C)NC(=O)C1CCC(C)CC1` (stereo unspecified): 4.7% (inactive); `c1ccc(-c2noc(C3CCCCC3)n2)nc1`: -7.2% (inactive).
Next, `Nc1cccc2cnccc12`: 20.7% (inactive); `COc1ccc(NC(=O)/C(Cl)=C(/Cl)S(=O)Cc2ccccc2)cn1` (stereo unspecified): 95.5% (active); `COC(=O)c1[nH]c2c(c1C)C(=O)CC(c1cc(OC)ccc1OC)C2` (stereo unspecified): -2.1% (inactive).
Regarding `COC(=O)C(Cc1cnc(Cl)s1)(C(=O)OC)c1ccc([N+](=O)[O-])cc1[N+](=O)[O-]`, the cytotoxicity was -2% (inactive).
In the case of `CC(=O)c1ccc(OC(C)C)c(CN2CCCCC2)c1` it was 1.8% (inactive); in that of `CSCCOC(=O)c1[nH]c2c(c1C)C(=O)CC(c1ccco1)C2` (stereo unspecified), 62.4% (active); in that of `Cc1cc(C(=O)CSc2nncs2)c(C)n1-c1ccc2c(c1)OCO2`, 24.4% (inactive).
For `COc1cc2c(cc1OC)C1C/C(=N\O)C(CC(C)C)CN1CC2` (stereo unspecified), the cytotoxicity was -13.4% (inactive).
Consider `COc1ccc(CC(=O)N2CCN(C(=O)c3ccco3)CC2)cc1`, for which the cytotoxicity is 4.7% (inactive).
Next, `Cn1cc(S(=O)(=O)NCc2cccs2)c(=O)n(C)c1=O`: 0.5% (inactive).
For the compound `COc1ccc(C2CC(=O)c3c(C)nc(N4CCN(Cc5ccccc5)CC4)nc3C2)cc1OC` (stereo unspecified), the cytotoxicity is -20.1% (inactive).
Next, `COc1ccc([C@@H]2Sc3ccccc3N(CCN(C)C)C(=O)[C@@H]2OC(C)=O)cc1`: 31.1% (inactive).
Next, `CS(=O)(=O)N1CCCC(C(=O)NCCCN2CCc3ccccc3C2)C1` (stereo unspecified): -1.1% (inactive); `COc1cc(-c2nnc3n2N=C(c2ccccc2)CS3)cc(OC)c1OC`: 66.9% (active); `COc1ccc(C(=O)Nc2nc3ccccc3[nH]2)cc1OC`: 0.5% (inactive).
Turning to `COc1cccc(N2CCN(C(=O)c3[nH]c(C)c(C(C)=O)c3C)CC2)c1`, the cytotoxicity was 51% (active).
In the case of `Cc1ccccc1-n1c(SCC(=O)N2CCN(c3ccccc3)CC2)nnc1-c1ccncc1` it was -3.7% (inactive).
Regarding `Cc1cc(NCCO)nc(-n2nc(C)cc2C)n1`, the cytotoxicity is -5.5% (inactive).
In the case of `COc1cc([C@@H]2c3cc4c(cc3[C@H](O)[C@H]3COC(=O)[C@H]23)OCO4)cc(OC)c1OC` it was 68.5% (active); in that of `CCOc1cc(C(=O)N2CCc3cc(OC)c(OC)cc3C2)ccc1OC(F)F`, 59.3% (active); in that of `CCSc1nnc(NC(=O)c2ccc(Br)s2)s1`, 68.3% (active).
